Hits are enriched below; roughly 1.8% of the tested compounds scored in any of these assays.
Sa RN4220 lethal: S. aureus RN4220 growth inhibition; OD600, 16 h; inhibition, % (concentration not given with the values); actives 0.33% (n = 330,000); AID 1259311; in the data active = inhibition above about 85%;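 note: plate controls were untreated cells for no effect and reference antibiotic for full effect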
Mtb hypoxia inh: reduces hypoxia-regulated biosensor signal in M. tuberculosis; fluorescence inhibition, % (concentration not given with the values); M. tuberculosis hypoxia-regulated fluorescent reporter, fluorescence; actives 0.1% (n = 300,000); in the data active = fluorescence inhibition mostly above about 23%, no sharp cut-off; inactive = mostly below about 17%
PfHsp40 yeast: compounds rescuing yeast from Plasmodium falciparum HSP40 toxicity. S. cerevisiae expressing PfHsp40, growth rescue, ATP luminescence. growth rescue, % at 12.5 µM. actives 0.68% (n = 340,000); in the data active = growth rescue above about 28%, passing the limit was not always enough;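 note: yeast W303a lacking pdr1 and pdr3 grown in galactose medium; growth measured after three days at 30 °C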
SSB-PriA inh: K. pneumoniae PriA-SSBct interaction inhibition | AlphaScreen SSBct-PriA binding, biotinylated peptide | inhibition, % at 33 µM | actives 0.6% (n = 430,000) | AID 1272365; in the data active = inhibition mostly above about 37%, no sharp cut-off; inactive = mostly below about 20%;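 note: plate controls were negative control peptide for no effect and reference peptide for full effect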
ugtP null kill: growth inhibition of S. aureus ugtP deletion strain; S. aureus RN4220 ugtP deletion, OD600 growth, 16 h; growth inhibition, % (no concentration beside the values); actives 0.54% (n = 330,000); in the data active = growth inhibition above about 68%;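 note: plate controls were untreated wells for no effect and antibiotic for full effect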
DUSP3 inh: blocks human VHR1 dual specificity phosphatase; P51452; inhibition, % at 13.3 µM; actives 0.52% (n = 290,000); recombinant VHR phosphatase, pNPP absorbance; AID 1654; in the data active = inhibition above about 50%
Target sequence (P51452 whole entry, looked up): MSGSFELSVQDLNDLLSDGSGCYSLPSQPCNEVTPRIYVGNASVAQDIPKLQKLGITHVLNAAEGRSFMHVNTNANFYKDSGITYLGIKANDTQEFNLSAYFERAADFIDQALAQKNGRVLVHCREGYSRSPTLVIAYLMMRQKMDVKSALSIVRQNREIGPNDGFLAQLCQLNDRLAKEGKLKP
Starred values were filed as active, the others as inactive; u = inconclusive; x = not tested or not shown; + = active, no number; ! = repeats disagree.

SMILES | Sa RN4220 lethal | Mtb hypoxia inh | PfHsp40 yeast | SSB-PriA inh | ugtP null kill | DUSP3 inh
OC(Cn1cncn1)(Cn1cncn1)c1ccc(F)cc1F | 5 | 7 | 179* | 3 | 7 | x
Clc1cccc(-c2nc(-c3ccccn3)no2)c1 | 6 | 4 | -2 | -18 | -1 | 26
Cn1ccc(C(=O)Nc2nc(-c3cccnc3)cs2)n1 | x | x | x | -7 | x | x
O=C(Nc1nccs1)c1c(O)c2cccc3c2n(c1=O)CCC3 | x | x | x | x | x | 56*
Cc1ccc(NC(=O)CSc2ccnc(=O)[nH]2)cc1 | x | x | x | -21 | x | x
COc1ccccc1C(=O)NC(CCSC)C(=O)NNC(=O)c1ccccc1O (stereo unspecified) | 13 | 10 | 98* | -9 | 9 | x
Cc1cc(=O)n(CCNC(=O)c2ccccc2Nc2ccccc2)cn1 | x | x | x | -21 | x | x
COc1cc(OC)c2c(-c3ccccc3)cc(=O)oc2c1C(CCN1CCCC(C)C1)c1ccc(N(C)C)cc1 (stereo unspecified) | -5 | x | 11 | 97* | -42 | 7
CCOc1cc(C2C(C(=O)c3ccc(C)o3)=C(O)C(=O)N2CCc2ccccc2)ccc1O (stereo unspecified) | 18 | 3 | 77* | -9 | 48 | 25
c1ccc(Nc2nc(-c3ccccn3)cs2)cc1 | 7 | 0 | 317* | 37 | -8 | -10
Oc1ccccc1-c1cc(-c2ccccc2)n[nH]1 | -4 | 11 | u | -10 | -18 | x
CCc1sc(C(=O)Nc2ccccc2N2CCOCC2)cc1C | 9 | 3 | 107* | -23 | 7 | 6
CCCn1nnc(NC(=O)c2ccccc2Cl)n1 | 2 | -1 | -2 | 3 | 13 | 14
CCn1c(O)c(C=C2C=Nc3ccccc32)sc1=O | x | x | x | 0 | x | x
CCc1cccc(NC(=O)c2cnn(-c3ccccc3)c2C)c1 | 2 | -4 | 38* | -22 | -2 | -10
Cc1ccc(S(=O)(=O)NCC(=O)N/N=c2\sc3ccccc3n2C)cc1 | x | x | x | -7 | x | x
Cc1nc(C)c(C(=O)N(c2ccccc2F)C(C(=O)NCC2CCCO2)c2ccccc2)s1 (stereo unspecified) | 6 | 9 | 13 | -9 | 2 | 54*
O=C(c1cc(-c2ccccc2)n[nH]1)N1CCN(S(=O)(=O)c2ccccc2)CC1 | -1 | x | 30* | 1 | -13 | -10
CC1(C)COCN1S(=O)(=O)c1ccc(C(=O)Nc2nnc(-c3ccc(Cl)s3)o2)cc1 | 100* | 5 | x | -5 | 98* | 13
COC(=O)c1ccc2c(=O)n(-c3ccccc3F)c(=S)[nH]c2c1 | 88 | 14 | -1 | 0 | + | 6
Cc1ccc(/C=C2\Oc3c(ccc4c3CN(Cc3cccs3)CO4)C2=O)o1 | x | x | x | -10 | x | x
CCn1nc(C)cc1C(=O)Sc1ccc(Cl)cc1Cl | 24 | -5 | -3 | 1 | 96* | 12
CSCCC(NC(=O)c1ccccc1Br)C(=O)NNC(=O)c1ccco1 (stereo unspecified) | 0 | -2 | 0 | 5 | 1 | x
CCc1ccc(N=c2c([N+](=O)[O-])nn(-c3ccccc3)n2O)cc1 | -6 | 9 | -1 | 70* | 47 | -21
COc1ccc2c(n1)Sc1nc3ccccc3nc1N2 | 0 | -3 | 336* | -1 | 8 | 6
SMILES | Sa RN4220 lethal | Mtb hypoxia inh | PfHsp40 yeast | SSB-PriA inh | ugtP null kill | DUSP3 inh
N#Cc1cccnc1OC1CCN(C(=O)c2ccc(Cl)s2)CC1 | x | x | x | 2 | x | x
CSC(=S)NN=C(C)c1cccc(C)n1 | x | x | 64* | 55* | x | x
O=C(O)c1cccn2ccnc12 | x | x | x | 48* | x | x
Cc1c(C(=O)NCCSCc2c(F)cccc2Cl)cnn1-c1ccc(Cl)cc1 | x | x | 132* | 3 | x | 20
COc1cn(CC(=O)NCc2ccc3c(c2)OCO3)c(CSc2nccc(C)n2)cc1=O | x | x | x | -15 | x | x
Cc1ccc(SC/C(O)=C(\C#N)c2nc3ccccc3s2)cc1 | x | x | 0 | x | x | -16
COc1ccc2oc(-c3csc(NC(=O)c4ccc5ncsc5c4)n3)cc2c1 | x | x | x | 2 | x | x
Cc1cc(C)c2nc(N(CCCN(C)C)C(=O)c3ccc(S(=O)(=O)N4CCCCCC4)cc3)sc2c1 | 0 | x | 0 | 36*! | -10 | x
CCCN1CCCc2cc(CCNC(=O)c3ccc(F)cc3)ccc21 | x | x | x | 23 | x | x
Cc1nc(NC(=O)C2CCCN(c3ccc(-n4ccnc4)nn3)C2)sc1C (stereo unspecified) | x | x | x | -3 | x | x
CC(=O)N1CCc2c(sc(NC(=O)CCS(=O)(=O)c3ccc(C)cc3)c2C#N)C1 | 2 | 4 | 1 | 0 | 2 | x
Cc1ccc(CN2CCN(N=C/C(Br)=C/c3ccccc3)CC2)cc1 | -7 | 3 | x | 19 | 40 | x
C[C@H]1c2cccc(O)c2C(=O)C2C(=O)C3(O)C(=O)C(C(N)=O)C(=O)[C@@H](N(C)C)[C@@H]3[C@@H](O)[C@@H]21 (stereo partly specified) | x | x | 0 | -9 | x | x
O=C(Cn1nc2ccccc2n1)N/N=C/c1cc([N+](=O)[O-])ccc1O | x | x | 2 | x | x | 2
Cc1cc(C)c2nc(NNC(=O)c3ccc(S(=O)(=O)N4CCCCC4)cc3)sc2c1 | 2 | 5 | 0 | -4 | -2 | -4
CNC(=O)CS(=O)(=O)C1CCN(C(=O)CCc2ccccc2Br)CC1 | x | x | x | -16 | x | x
O=C(NCc1ccncc1)c1cccc(S(=O)(=O)N2CCc3ccccc32)c1 | 4 | 28* | -1 | 0 | 2 | x
O=c1oc2ccccc2cc1-c1csc(Cc2nc(-c3ccc(Cl)cc3)cs2)n1 | -3 | 3 | 2 | -8 | 1 | -6
COCCN1CCCc2ccc(NS(=O)(=O)c3c(C)c(C)c(C)c(C)c3C)cc21 | x | x | x | 38* | x | x
O=C(Nc1cccc(-c2ccc3nncn3n2)c1)c1cccc(Br)c1 | x | x | x | -13 | x | x
Cc1nnc(SCC(=O)NCc2ccco2)n1-c1ccc(F)cc1 | 3 | 4 | 0 | -2 | 3 | -5
CCC1CCCCN1CCCNC(=O)c1nn(C)c2c1CS(=O)(=O)c1ccccc1-2 (stereo unspecified) | 4 | -4 | -1 | 15 | 4 | 7
Cc1cccc(C(=O)Nc2nc(-c3ccccn3)cs2)c1C | x | x | x | 73* | x | x
Cc1ccc(-c2cc(-c3ccccc3Cl)[nH]n2)c(O)c1 | -7 | -1 | 136* | -9 | 11 | -8
COc1ccc(-n2nc(C#N)c(Cl)cc2=O)cc1 | 18 | x | 190* | -5 | 20 | 13
O=C(NCCN1CCOCC1)C(=O)Nc1ccc(F)cc1F | x | x | x | -24 | x | x
O=[N+]([O-])c1cccc(NN=Cc2cc([N+](=O)[O-])ccc2O)c1 | 53 | 6 | x | -17 | 22 | x
Oc1ccccc1C1SC(c2ccccc2O)SC(c2ccccc2O)S1 (stereo unspecified) | 100* | 17 | 32* | -3 | 100* | x
CCN(CC)c1ccc(C=NNS(=O)(=O)c2ccc(C)c([N+](=O)[O-])c2)cc1 | -2 | -10 | x | 39* | -4 | x

Assay outcomes deposited in PubChem by several laboratories.
